Drawing on PubChem BioAssay AID640 (Columbia University Molecular Screening Center, 2007), this text covers inhibition for 54 compounds.

The whole screen tested about 96,000 compounds, of which about 200 (0.21%) were called active. This excerpt belongs to a sample that is enriched for actives. Unmarked numbers belong to inactive results.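 Rule for the calls: active = inhibition at 2 µM at or above a set limit, the screen mean plus 3 SD (cut at about 24% in these data); inactive = the rest.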

For this test, the target named is Tyrosine-protein phosphatase non-receptor type 22 (Homo sapiens) (UniProt Q9Y2R2). As to the kind of experiment: PTPN22 phosphatase inhibitors, primary screen, biochemical, DiFMUP fluorescence, 2 µM (AID 640).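 Note: 0% = DMSO with enzyme and 100% = enzyme fully blocked by orthovanadate.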 Particulars: recombinant LYP catalytic domain, at 2 µM, stronger effect = higher value.
Sequence of Tyrosine-protein phosphatase non-receptor type 22 (Homo sapiens) (Q9Y2R2 whole entry, looked up, the tested form may be a part): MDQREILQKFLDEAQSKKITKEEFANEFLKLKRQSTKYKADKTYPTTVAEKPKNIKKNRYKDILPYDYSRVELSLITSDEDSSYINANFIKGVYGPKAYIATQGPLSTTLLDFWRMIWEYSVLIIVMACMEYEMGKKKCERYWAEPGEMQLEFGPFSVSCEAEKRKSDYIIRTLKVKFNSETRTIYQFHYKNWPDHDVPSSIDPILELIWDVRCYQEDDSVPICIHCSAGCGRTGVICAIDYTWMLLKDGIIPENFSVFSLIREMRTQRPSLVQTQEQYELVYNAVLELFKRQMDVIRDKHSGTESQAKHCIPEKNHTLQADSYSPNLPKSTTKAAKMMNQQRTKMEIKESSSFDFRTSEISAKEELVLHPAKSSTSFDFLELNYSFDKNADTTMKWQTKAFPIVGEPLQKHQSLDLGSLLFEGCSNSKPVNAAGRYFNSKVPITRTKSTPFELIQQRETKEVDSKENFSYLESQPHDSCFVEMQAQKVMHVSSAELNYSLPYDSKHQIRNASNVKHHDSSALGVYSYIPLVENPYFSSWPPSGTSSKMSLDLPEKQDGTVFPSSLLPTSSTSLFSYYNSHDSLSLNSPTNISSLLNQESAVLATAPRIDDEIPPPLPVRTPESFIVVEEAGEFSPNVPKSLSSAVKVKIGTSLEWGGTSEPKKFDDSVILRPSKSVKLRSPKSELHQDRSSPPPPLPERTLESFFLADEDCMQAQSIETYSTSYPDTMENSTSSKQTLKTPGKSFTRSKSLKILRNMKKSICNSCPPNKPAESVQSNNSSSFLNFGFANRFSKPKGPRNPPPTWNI
Turning to `O=C(Nc1ccccc1[N+](=O)[O-])C1C(c2ccccc2)=C1c1ccccc1`, the inhibition was -0.6%.
To `CNC(=O)c1nnc(Cc2ccc(Cl)cc2)o1` belongs -2.1%; to `Cc1ccc(S(=O)(=O)N(CC(=O)N2CCc3ccccc3C2)c2cccc(Cl)c2)cc1`, 4.6%; to `COCc1cc(C(C)=O)ccc1OC`, 7.3%.
To `CCN1CCN(C(=O)/C=C\C(=O)O)CC1` belongs -7%.
As for `CCOC(=O)C(Sc1ncc(C#N)c(N)n1)C(C)C` (centres undefined), the inhibition is 4.5%.
To `O=C1CSC(c2ccc(Cl)cc2)N1` (centres undefined) belongs -5.4%; to `Cc1ccccc1C(=O)N1CCC(C(=O)Nc2ccc(S(=O)(=O)N(C)C(C)C)cc2)CC1`, 3.5%; to `CCOC(=O)c1cnc(SCC(=O)Nc2cccc(OC)c2)nc1N`, -12.3%.
Next, `CCCCc1nnc(NC(=O)CS(=O)(=O)Cc2ccccc2)s1`: 3.6%; `Cc1cc(Cl)c(S(=O)(=O)N(C)C)cc1OCC(N)=O`: -3.7%; `CON(C)S(=O)(=O)c1ccc2c(c1)NC(=O)C1CCCN21` (centres undefined): 6.3%.
To `CNc1nc(SC)nc(N(C#N)CC(=O)OC)n1` belongs -3.4%.
For the compound `CCCCCCc1cc2cc(-c3nnc(-c4cccc(OC)c4)o3)c(=O)oc2cc1O`, the inhibition is 30.9% (active).
Next, `Cn1nnnc1SCC(=O)Nc1ccccc1C(=O)NC1CC1`: 11.6%.
Next, `O=C(/C=C/NNC(=O)c1cccc(Br)c1)c1ccccc1`: 5.3%.
Next, `CCOC(=O)C1=C(C)NC(SC)=NC1c1ccccc1` (centres undefined): -0.6%.
As for `Cc1ccc(OCC(=O)N/N=C\c2ccco2)c(C)c1`, the inhibition is -4.2%.
To `Cc1cc2nc(SCCN3CCOCC3)[nH]c2cc1C` belongs -1%; to `CCOC(=O)c1c(C)nc2c(c1C)c(=O)oc1ccccc12`, -31.8%.
To `CCOc1ccccc1NC(=O)C1CCCN(C(=O)Nc2ccccc2)C1` (centres undefined) belongs -6%.
To `CCOc1cc(C(=O)Nc2c(C)ccc3nsnc23)cc(OCC)c1OCC` belongs -14.9%; to `O=C(CCCN1C(=O)c2ccccc2C1=O)Oc1ccc(Cl)cc1`, 4.1%.
With `CC1(C)NC(=O)N(CCCCSc2ccc(Cl)cc2)C1=O`, the inhibition is 3.1%.
To `Cc1nc2ccccc2n1C(=O)N1CCOCC1` belongs 1.2%; to `CCOc1c2ccc(C(=O)NC3CCCc4ccccc43)cc2nn1CC` (centres undefined), -7.5%; to `CSc1ccc(/C=N\NC(=O)COc2ccc(Cl)cc2Br)cc1`, 26.5% (active).
To `O=C(N/N=C/c1ccsc1)c1cc(O)cc(O)c1` belongs 4.4%; to `Cn1cc([N+](=O)[O-])c(C(=O)Nc2ccc3c(c2)OCCO3)n1`, 3.8%; to `CC(C)C(NC(=O)c1ccc(Cl)cc1)C(=O)O` (centres undefined), 0.8%.
Turning to `CCNC(=S)N1CCN(C(=O)c2ccco2)CC1`, the inhibition is -9.6%.
To `Cc1nc(NC(=O)CN(C)S(=O)(=O)c2ccc(Cl)cc2)sc1C` belongs 6.8%; to `COCCN(C(=O)c1ccco1)c1nnc(-c2ccc(OC)cc2)s1`, 10.8%; to `c1ccc2c(-c3nn4nnnc4c4ccccc34)cccc2c1`, 11.7%.
With `Cc1sc2nc(SCC(N)=O)n(C)c(=O)c2c1C`, the inhibition is -1%.
For the compound `CC(C)(C)c1cc(=O)n2c(nc3ccccc32)[nH]1`, the inhibition is 16.2%.
To `CC(=O)Oc1ccc(C(C)=O)c2c1OCCO2` belongs -11.9%; to `Cc1cc(C)c(NC(=O)CN2CCOCCOCCOCCOCC2)c(C)c1`, 3.4%; to `O=S(=O)(N/N=C\c1cccn1-c1ccccc1)c1ccc2ccccc2c1`, -4.4%.
Next, `CC1CCc2c(nc3ncnn3c2Nc2ccc(OC(F)(F)F)cc2)C1` (centres undefined): 16.7%.
As for `Fc1ccccc1COc1ccccc1CNCc1ccncc1`, the inhibition is 4.4%.
With `O=C(CN1CCN(S(=O)(=O)c2ccc(Cl)s2)CC1)NCc1ccc(Cl)cc1`, the inhibition is -18.4%.
Next, `CCCCNCc1ccc(SC)cc1`: -8.8%.
To `COC(=O)CSc1nnc(-c2cccnc2)o1` belongs 4.2%.
Next, `COc1ccc(NC(=O)CSc2nc(N)c(-c3ccccc3)c(=O)[nH]2)cc1`: -3.5%; `COC(=O)c1nc2ccccc2s1`: -12%.
Consider `COc1ccc(/C(O)=C2/C(=O)C(=O)N(CC3CCCO3)C2c2ccc(OC)c(OC)c2)cc1` (centres undefined), for which the inhibition is -1.4%.
As for `CCCCN1C(=O)/C(=C2/C=CC=CN2C)SC1=S`, the inhibition is -5.6%.
Next, `O=C(Nc1ccccc1C(=O)NCCCn1ccnc1)c1ccc(Cl)cc1Cl`: 4.3%; `O=C(NCc1ccco1)C1(c2ccc(Cl)cc2)CCCC1`: -8.9%; `CC(c1ccco1)N(C(=O)Nc1ccccc1)C1CCCCC1` (centres undefined): -2%.
Next, `Cc1cc([N+](=O)[O-])c(NC2CCCCC2)c([N+](=O)[O-])c1`: 6.5%.
To `CCCCN(CC)CCCNC(=O)CS(=O)(=O)Cc1nc(-c2cccc(OC)c2)oc1C` belongs 4.8%.
For `Cc1cccc(-n2ncc(C#N)c2-n2cccc2)c1`, the inhibition is -13.4%.
